Laboratory results reported in PubChem BioAssay AID2685 (National Center for Advancing Translational Sciences (NCATS), 2010).
In all, about 320,000 compounds went through this assay and about 2,100 (0.66%) were called active. Not shown: some 53% with an inconclusive outcome. This is one part of a sample in which actives are shown more often than they occur. Calls follow the shape of the dose curve; as a rule, active = well fitted inhibition curve with a large enough effect in the signal ratio, with a control signal flat (not every such curve was filed as active); inconclusive = small, poorly fitted or top-dose-only effect, or effect the other way, or a change in a side signal; inactive = flat fitted curve, though single readings scatter; the % refers to the signal ratio.

Experiment: qHTS Assay for Lipid Storage Modulators in Drosophila S3 Cells;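 as to cell number change: cells counted by Cell Tracker Red CMTPX staining in the red channel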; as to lipid storage change, negative = inhibition: % is scaled to controls: 0 for no effect and ±100 for the full control effect
Settings: BODIPY lipid droplet fluorescence, 18-24 h, cells fed with added oleic acid; cell number change: measured here: cell count max response; series mostly up to 46.1 µM; lipid storage change, negative = inhibition: at the top concentration
How it was run: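 Drosophila S3 cells got compounds at several concentrations plus oleic acid (400 uM solution). Laser-scanning cytometry with 488 nm excitation read lipid droplets at 500-530 nm and cells at 575-640 nm. Percent activity was relative to 20 uM Triacsin C.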
Potency is read from the fitted curve at half-maximal effect.

SMILES	outcome	cell number change	Potency	lipid storage change, negative = inhibition
Cn1cccc1C(=O)C(=O)Nc1ccccc1		-12.6%		-9.72% (inactive)
COC(=O)c1c(NC(=O)c2ccco2)sc2c1CCN(C(C)=O)C2		-25.8%	7.31 µM (active)	
COc1ccc(C(=O)/C=C/c2ccccc2)c(OC)c1		16.5%		-0.419% (inactive)
O=c1oc(-c2ccccc2)nc2sc3c(c12)CCCC3	inactive			
Cc1ccc(C(=O)N2CCN(c3ccccc3)CC2)cc1S(=O)(=O)N1CCOCC1		22%		0.336% (inactive)
COc1ccccc1NS(=O)(=O)c1ccc2c(c1)CCN2C(=O)CCC(=O)O		0.926%		11.3% (inactive)
CC(C)NC(=O)c1ccc2c(c1)N(CC(=O)NC1CCCCC1)C(=O)C(C)(C)O2		19%		-6.03% (inactive)
CCN(CC)C(=O)c1[nH]cnc1C(=O)N[C@@H](CC(C)C)C(=O)OCc1ccccc1	inactive	-10.8%		
CCOCCCNS(=O)(=O)c1cc2[nH]c3c(c2cc1C)C(=O)CC(C)(C)C3	inactive	16.9%		
COc1ccc(CCNC(=O)COc2ccc(S(=O)(=O)N3CCOCC3)cc2)cc1	inactive			
COc1ccc2[nH]cc(CCNC(=O)C3CCCCC3)c2c1		-11.3%		-9.93% (inactive)
Cc1cc(C)cc(NC(=O)/C=C/c2ccc([N+](=O)[O-])s2)c1		-13.6%		-0.708% (inactive)
COc1ccc2[nH]cc(CCNS(=O)(=O)c3ccc(C)cc3)c2c1		2.67%		-1.15% (inactive)
CC(CCc1ccccc1)NC(=O)C1CCN(S(=O)(=O)c2cnc[nH]2)CC1 (stereo unspecified)				16.3% (inactive)
C=CCc1ccccc1OCCn1nnc2ccccc21		-12.8%		-11.5% (inactive)
COc1ccc(Cn2nnnc2CN(Cc2cc3cccc(C)c3[nH]c2=O)C2CCCC2)cc1		-3.93%		-1.09% (inactive)
O=C(CN1CCN(S(=O)(=O)N2CCOCC2)CC1)Nc1cc(Cl)cc(Cl)c1	inactive	10%		
COc1cc(C(=O)NCc2nnc(SCC(=O)Nc3cc(C)cc(C)c3)o2)cc(OC)c1OC		6.53%		5.11% (inactive)
O=[N+]([O-])c1ccc(/C=N/Nc2nc(N3CCCCC3)nc(N3CCCCC3)n2)cc1		-0.784%		11.3% (inactive)
Cc1c(C(=O)NCc2cccnc2)oc2ccc(S(=O)(=O)N3CCCCCC3)cc12	inactive			
O=C(COc1cccc(C(F)(F)F)c1)Nc1cccnc1		28.7%		-7.09% (inactive)
Cc1ccc(C(=O)NNc2ncnc3c2cnn3C)cc1		-1.39%		3.58% (inactive)
CC(C)(C)OC(=O)CN1C(=O)S/C(=C\c2ccc(-c3cccc(C(=O)O)c3)o2)C1=O		2.36%		-14.2% (inactive)

SMILES	outcome	cell number change	Potency	lipid storage change, negative = inhibition
CCCNc1ccc(S(=O)(=O)N(CC)CC)cn1	inactive	5.83%		
CNc1snc(C)c1C(=O)OCC(=O)N(C)Cc1ccccc1		-17.1%	14.6 µM (active)	
CC12CC(c3ccccc3O1)C(C(=O)NCc1ccccc1)C(=O)N2 (stereo unspecified)		13.7%	29.1 µM (active)	
O=C(CN1CCN(S(=O)(=O)c2ccccc2)CC1)Nc1ccc(Cl)c([N+](=O)[O-])c1		22%		-3.05% (inactive)
CCOc1ccc(N=NC2C(=O)N(C(N)=S)N=C2C)cc1 (stereo unspecified)		-27.4%	2.31 µM (active)	
O=C(COC(=O)/C=C/c1cccs1)Nc1ccccc1Cl		11.7%		-2.77% (inactive)
CCCOc1ccc(Br)cc1CSC(=N)N		-27.5%	18.4 µM (active)	
CCOC(=O)C1CCN(Cc2nnc(-c3ccccc3C)o2)CC1	inactive	14.7%		
CCC(CC)NC(=O)Nc1ccc(C)cc1		-11.1%		5.28% (inactive)
COc1ccc(N2CCN(C(=O)COC(=O)c3ccco3)CC2)cc1		6.24%		-1.86% (inactive)
Cc1cccc(N2CCN(C(=O)COc3ccc4c(c3)CCC4)CC2C)c1 (stereo unspecified)		-2.19%	2.06 µM (active)	
Cc1cc(=O)oc2cc(OC(C)C(=O)Nc3ccc(N4CCOCC4)cc3)ccc12 (stereo unspecified)				20.2% (inactive)
Cc1ccnc(Sc2ncccc2[N+](=O)[O-])n1		-11.7%	29.1 µM (active)	
CCc1nnc(NC(=O)CSc2nnc(C)n2CC2CCCO2)s1 (stereo unspecified)		6.32%		22.4% (inactive)
O=C(Nc1ccc(OCC(=O)N2CCOCC2)cc1)c1cncc(Br)c1	inactive	9.01%		
CC(=O)Nc1ccc(S(=O)(=O)N(C)CC(=O)OCC(=O)N2CCCCCC2)cc1		-4.09%		-14.5% (inactive)
CCS(=O)(=O)c1ncc(Cl)c(C(=O)Nc2ccc(S(=O)(=O)N3CCC(C)CC3)cc2)n1		-22.6%	1.3 µM (active)	
O=C(Nc1ccc(C(F)(F)F)cc1)c1cccc(-n2cnnn2)c1		8.84%		19% (inactive)
CCOc1ccc(CNC(=O)C(C)n2nc(C)c3c(C)n(-c4ccccc4)nc3c2=O)cc1 (stereo unspecified)	inactive			
CCOC(=O)Cn1cc([N+](=O)[O-])c(OC)n1		-15%	23.1 µM (active)	
CCCCCCCc1c(O)nc(SCCN2CCOCC2)[nH]c1=O		2%		15% (inactive)
CCCOc1ccc(/C=C/C(=O)N2CCN(c3ccccn3)CC2)cc1		-20.8%		19.3% (inactive)
CC(=O)Nc1ccc(NC(=O)COC(=O)/C=C/c2ccc3c(c2)OCO3)cc1		-1.06%	5.17 µM (active)	
